SW480 rerep = DNA re-replication induction in SW480 cells; 1.8% of 340,000 active; SW480 DNA re-replication, Hoechst DNA content imaging, 48 h; AID 624297; Potency, µM (titrated, usually from 46.1 µM), hits mostly activators; further: nearly all actives have a fitted effect of over 55% in size
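Compounds, transferred as 23 nL by pin tool, were incubated with cells for 48 hr; DNA content per nucleus was then quantified by Hoechst staining and fluorescence plate imaging.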
HT1080-NT tox = kills 2HG-producing HT-1080-NT fibrosarcoma cells; HT-1080-NT fibrosarcoma viability, CellTiter-Glo ATP luminescence, 48 h; Potency, µM (top dose mostly 46.1 µM), most hits filed as cytotoxic; 1.6% of 360,000 active;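 further: NT is the 2HG producing partner of a matched IDH1 knockdown line; nearly all actives have a fitted effect of over 55% in size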
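Fibrosarcoma NT cells, 750 per well in 5% FBS RPMI, were exposed to compound for 48 hours. Viability: CellTiter-Glo luminescence.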
KB-V1 cytotox = KB-V1 MDR subline cytotoxicity; KB-V1 MDR cells viability, CellTiter-Glo, 72 h; Potency, µM (doses to about 46.1 µM), actives largely listed as cytotoxic; 3.4% of 400,000 active; AID 1347076; further: nearly all actives have a fitted effect of over 60% in size
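In this primary screen, KB-V1 cells overexpressing P-gp are incubated with library compounds (lowest to highest concentration) for 72 h at 37 degrees C before a luminescent ATP viability read.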
MCF10A rereplic = DNA re-replication induction in MCF 10a cells | MCF 10A DNA re-replication, Hoechst nuclear intensity, 48 h | Potency, µM (doses to about 46.1 µM), usual class: activators | 2.9% of 350,000 active | AID 624296; further: nearly all actives have a fitted effect of over 50% in size
KB-3-1 cytotox = kills parental KB-3-1 adenocarcinoma cells. KB-3-1 viability, CellTiter-Glo ATP luminescence, 72 h. Potency, µM (series often up to 46.1 µM), usual class: cytotoxic. 1.4% of 400,000 active; further: nearly all actives have a fitted effect of over 60% in size
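Multi-concentration cytotoxicity screen in KB-3-1 cells grown in DMEM lacking phenol red with 10% FBS. After 72 h at 37 °C with compound, ATP-dependent luminescence was recorded.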
HT1080 IDH1KD tx = kills HT-1080 cells with IDH1 knockdown; AID 686971; HT-1080 IDH1 knockdown viability, ATP luminescence, 48 h; 2% of 360,000 active; Potency, µM (titrated, usually from 46.1 µM), most hits filed as cytotoxic
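% activity derives from luminescence (CellTiter-Glo), normalised to DMSO and no-cell wells. HT-1080-IDH1KD cells, 750/well, had 48 h compound exposure at 37 °C.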
Large screens that a line does not name were inactive. In the library only some 7.9% were active in any assay of this set; here they are far more common. The call rests on the fitted dose curve; in most records, active means well fitted curve in the direction sought with a large enough effect; inconclusive means small, poorly fitted or top-dose-only effect, or another doubt; inactive means no such curve, though single readings can be large; an effect the other way counts as inactive or inconclusive.

CCn1cc(C(=O)N2CCCC2)c(=O)c2cc(S(=O)(=O)N3CC(C)CC(C)C3)ccc21 (centres undefined)	none
C(=Cc1cnc2ccccc2n1)c1ccc2c(c1)OCO2	KB-V1 cytotox 14.6µM (no result: SW480 rerep, MCF10A rereplic)
Cc1cc(NC(=O)Cn2cnc3c2c(=O)n(C)c(=O)n3C)n(-c2ccccc2)n1	KB-V1 cytotox inconclusive
N#C/C(=C\c1ccccc1C(F)(F)F)C(=O)Nc1ccccc1	none
Cc1cc2cc(CN(CC3CCCO3)C(=S)Nc3ccccc3)c(=O)[nH]c2cc1C (centres undefined)	SW480 rerep inconclusive, HT1080-NT tox 11.6µM, MCF10A rereplic 10.3µM, KB-3-1 cytotox 7.31µM, HT1080 IDH1KD tx inconclusive
CCOc1ccccc1NC(=O)CSc1nc2c(c(=O)n(C)c(=O)n2C)n1C	KB-V1 cytotox inconclusive
COc1ccccc1C(NC(=O)C1CCN(CCOc2ccc(Cl)cc2)CC1)c1ccccn1 (centres undefined)	HT1080-NT tox inconclusive, HT1080 IDH1KD tx inconclusive (no result: SW480 rerep, MCF10A rereplic)
COc1ccc(/C=C/C(=O)NCC(=O)n2nc(C)cc2C)cc1	none
CC(C)c1onc(C(=O)N2CCCCC2)c1[N+](=O)[O-]	none
CCOc1ccc(N(C)S(=O)(=O)c2cc(-c3cc(C)no3)ccc2C)cc1	SW480 rerep 20.6µM, KB-V1 cytotox inconclusive, MCF10A rereplic inconclusive, KB-3-1 cytotox inconclusive, HT1080 IDH1KD tx inconclusive
Cc1ccc2cc(C(c3nnnn3CC3CCCO3)N3CCc4ccccc4C3)c(=O)[nH]c2c1 (centres undefined)	MCF10A rereplic inconclusive
Cc1cc(C)c2sc(NC(=O)c3ccc([N+](=O)[O-])o3)nc2c1	SW480 rerep inconclusive, MCF10A rereplic 21µM, KB-3-1 cytotox inconclusive
COC(=O)C1=C(C)N(CCc2ccccc2)C(=O)C1(NS(=O)(=O)c1ccc(NC(C)=O)cc1)C(F)(F)F (centres undefined)	SW480 rerep 3.3µM, HT1080-NT tox 10µM, MCF10A rereplic 15µM, HT1080 IDH1KD tx 6.3µM
O=C1CC(c2cccs2)Cc2nc(NCC3CCCO3)ncc21 (centres undefined)	KB-V1 cytotox 16µM
NC(=O)c1ccc(S(=O)(=O)N2CCSCC2)cc1	none
COc1ccc(-c2nc(CCl)cs2)cc1OC	KB-V1 cytotox inconclusive
FC(F)(F)c1cc(-c2cccs2)nc2cc(-c3ccccc3)nn12	SW480 rerep inconclusive, MCF10A rereplic 16µM
COc1cc(Cl)ccc1OCc1cc(C(=O)N2CCC(N(C)C)C2)no1 (centres undefined)	none
CC(C)=CC(=O)OCC(=O)Nc1ccc(Cl)cn1	KB-V1 cytotox inconclusive
Cc1ccc2nc(-c3ccc(NS(=O)(=O)c4c(C)n(C)c(=O)n(C)c4=O)cc3)sc2c1	SW480 rerep 21µM, KB-V1 cytotox inconclusive, MCF10A rereplic 7.3µM
Cc1cccc(C(=O)NCc2nnc(SCC(=O)NC(C)c3ccccc3)n2C)c1 (centres undefined)	SW480 rerep 18µM
CC(=O)c1c(C)[nH]c(C(=O)CSc2nnc(-c3cccs3)n2Cc2ccccc2)c1C	KB-V1 cytotox 5.8µM, MCF10A rereplic 21µM
COc1ccc(S(=O)(=O)N2CCC(C(=O)NC3CCCCC3)CC2)cc1OC	SW480 rerep inconclusive
C=CCc1cccc2cc(C(=O)N3CCN(C(=O)c4ccco4)CC3)c(=O)oc12	SW480 rerep inconclusive, KB-V1 cytotox inconclusive, MCF10A rereplic 13µM
CCC(CC)C(=O)Nc1cccc(C(=O)c2ccccc2)c1	KB-V1 cytotox 9.2µM
COc1ccccc1N(CC(=O)NC1CCCCC1)C(=O)Cn1nnc(-c2ccc(C)o2)n1	KB-V1 cytotox inconclusive
CCOc1ccccc1C(=O)N(CN1CCCC1=O)c1cccc(Cl)c1	KB-V1 cytotox 11.6µM
CSc1nnc(-c2cccn(Cc3ccccc3)c2=O)o1	none
c1ccc(CNc2ncnc3c2ncn3C2CCCCO2)cc1 (centres undefined)	MCF10A rereplic 16µM (no result: HT1080-NT tox, HT1080 IDH1KD tx)
Cc1ccc(NC(=O)CSc2nc(C)cc(C)c2C(=O)Nc2cccc(C)c2)cc1	none (no result: SW480 rerep, HT1080-NT tox, MCF10A rereplic, HT1080 IDH1KD tx)

Source: PubChem
